In PubChem BioAssay one finds inhibition and response data, which are given here for 40 compounds.

“And” between values parts separate entries of the source, which are not always exact repeats. Equal values may be shown once. Unmarked numbers belong to inactive results. The source made the active and inactive calls.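 The calls were made as follows, unless noted: active = inhibition above 54%, about 3 SD of non-fluorescent compounds; inactive = the rest.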

For orientation: inhibition means the change of the read-out against control, counted positive when it falls.

AP-2 complex subunit beta (Homo sapiens), sequence (P63010 whole entry, looked up, the tested form may be a part, one chain of several): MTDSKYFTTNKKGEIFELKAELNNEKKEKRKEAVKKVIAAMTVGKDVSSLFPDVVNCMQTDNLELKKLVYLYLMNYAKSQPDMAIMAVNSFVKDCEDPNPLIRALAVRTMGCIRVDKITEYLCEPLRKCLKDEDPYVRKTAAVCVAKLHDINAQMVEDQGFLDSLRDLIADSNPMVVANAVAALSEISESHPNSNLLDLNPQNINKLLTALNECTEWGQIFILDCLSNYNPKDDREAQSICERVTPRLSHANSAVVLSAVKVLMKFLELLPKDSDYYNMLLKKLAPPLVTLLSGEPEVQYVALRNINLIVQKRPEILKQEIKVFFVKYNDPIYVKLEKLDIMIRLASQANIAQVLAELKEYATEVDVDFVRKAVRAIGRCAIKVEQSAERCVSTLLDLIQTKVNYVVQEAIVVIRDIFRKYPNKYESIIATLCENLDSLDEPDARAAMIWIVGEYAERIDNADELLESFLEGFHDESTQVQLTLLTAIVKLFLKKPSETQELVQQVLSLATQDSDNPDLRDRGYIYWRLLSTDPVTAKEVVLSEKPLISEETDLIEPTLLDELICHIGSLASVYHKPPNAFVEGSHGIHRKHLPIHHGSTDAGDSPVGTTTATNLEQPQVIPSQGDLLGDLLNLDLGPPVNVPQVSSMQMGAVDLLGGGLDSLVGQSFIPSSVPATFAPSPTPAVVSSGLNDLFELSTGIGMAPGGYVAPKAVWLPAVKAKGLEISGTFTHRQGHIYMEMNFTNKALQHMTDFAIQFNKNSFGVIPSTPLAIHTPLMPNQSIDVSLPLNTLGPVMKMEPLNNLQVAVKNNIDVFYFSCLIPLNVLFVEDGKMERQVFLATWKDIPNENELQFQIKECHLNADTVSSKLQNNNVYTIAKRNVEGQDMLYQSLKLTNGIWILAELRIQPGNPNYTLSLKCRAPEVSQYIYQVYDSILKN

One assay has as its target AP-2 complex subunit beta (Homo sapiens) (UniProt P63010). Nature of the assay: inhibitors of arrestin peptide binding to AP2, pilot screen, biochemical, validation set, GST-AP2 beads, flow cytometry (AID 504541).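 Also: AP2 carries R879A mutation and is captured from E. coli lysate; bead-bound FITC arrestin peptide fluorescence measuring arrestin peptide binding to AP2; 0% = DMSO wells and 100% = excess unlabeled arrestin peptide control.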 As to conditions: FITC arrestin peptide, at 10 µM, hits give high values, AP2 beta2 appendage fragment, R879A mutant. Background: A flow cytometer gives signals particle by particle.
Consider `COc1cc(C2NCCc3c2[nH]c2ccccc32)ccc1OC(C)C` (stereo not given), for which the inhibition was 1.29%.
As to `O=C(CSCc1ccccc1)NCCCN1CCOCC1`, the inhibition is -9.56%.
On to `O=C(N1CCCCC1)C1(c2ccccc2)CCOCC1`, for which the inhibition was 7.05%.
On the same count and under the same terms, the result for `CCCC(=O)O[C@]1(C(=O)COC(C)=O)CC[C@H]2[C@@H]3C[C@H](F)C4=CC(=O)C=C[C@]4(C)[C@@]3(F)[C@@H](O)C[C@@]21C` reads 24.1%; that for `O=c1ccc2c(o1)/C(=C/C=C(Cl)Cl)CCC2`, 60.4% (active); that for `COc1cc(Cc2cnc(N)nc2N)cc(OC)c1OC`, -0.17% and -5.67%.
On to `O=C(CC(NC(=O)OCc1ccccc1)C(=O)O)OCc1ccccc1` (stereo not given), for which the inhibition is -5.06%.
Still for that read-out and setting: in the case of `O=c1c(-c2ccccc2)c(O)c2cccc3c2n1CCC3` it was -7.94%; in that of `O=C(O)C1CCN(C(=O)COc2ccc3c4c(c(=O)oc3c2)CCC4)CC1`, -5%; in that of `CCOC(=O)c1cccc(P(C)(C)=O)c1`, -7.26%.
As to `O=C(O)c1cc2cc(F)ccc2[nH]1`, the inhibition is 8.62%.
Turning to `O=C(O)c1ccccc1C(=O)OCCCCOC(=O)c1ccccc1C(=O)O`, the inhibition is -4.07%.
With `Cn1nc(-c2ccc(Cl)cc2)nc2c(=O)n(C)c(=O)nc1-2`, the inhibition was -4.09%.
On to `O=c1[nH]c(=O)n([C@H]2C[C@H](O)[C@@H](CO)O2)cc1C(F)(F)F`, for which the inhibition was 13.9%.
The same measure, in the same setting: in the case of `COc1ccc(-c2cc(C(=O)N3CCOCC3)c3cc(C)ccc3n2)cc1` it was 9.71%.
For the compound `Cc1ccc2c(c1)c1c3n2CCCN(Cc2ccccc2)C3CCC1` (stereo not given), the inhibition was -2.35%.
On the same count and under the same terms, the result for `CCCCCCCC(=O)OCC(O)CO` (stereo not given) reads -8.36%; that for `S=C(c1ccc2c(c1)OCO2)N1CCCCC1`, 34.2%.
Consider `COc1cc2cc(C)nc(Cc3cccc4ccccc34)c2cc1OC`, for which the inhibition is 8.39%.
In the case of `CCn1cc(C(=O)O)c(=O)c2ccc(C)nc21`, the inhibition was -4.75%.
For `c1coc(-c2nnc3n2C2(CCCC2)Cc2ccccc2-3)c1`, the inhibition is -13.2%.
As for `COc1ccc(Cc2noc(CN(C)CCN3CCc4ccccc4C3)n2)cc1OC`, the inhibition is -8.41%.
On to `CC1(C)c2ccccc2N2CC(=O)NC21/C=C/c1ccco1` (stereo not given), for which the inhibition was -7.94%.
On the same count and under the same terms, the result for `CC12CC(c3ccccc3O1)C(C(=O)N1CCOCC1)C(=O)N2` (stereo not given) reads -22.1%; that for `O=C1CC(c2ccc(OCCCCCOc3ccc(C4CC(=O)NC4=O)cc3)cc2)C(=O)N1` (stereo not given), -7.1%.
Regarding `O=c1[nH]c(=O)n(C2CCCO2)cc1F` (stereo not given), the inhibition is -10.2%.
As for `NC(N)=NC(=O)Cc1c(Cl)cccc1Cl`, the inhibition is 18%.
Still for that read-out and setting: the result for `CCOC(=O)Cn1c(C)cc(=O)c2ccccc21` reads 56.3% (active); that for `Cc1ccc(C(=O)Nc2ccccc2C(=O)NC(C(=O)O)C(C)C)cc1` (stereo not given), 10.5%.
The same measure, in the same setting: the result for `Cc1cc(O)c2/c(=N\N)c(-c3csc(C)n3)coc2c1` reads -8.85%; that for `O=C(CN1C(=O)/C(=C/c2cccc(Br)c2)SC1=S)Nc1cccnc1`, -4.86%; that for `COc1ccc2[nH]c(CN3CCN(CC(C)C)C(CCO)C3)c(C)c2c1` (stereo not given), -1.65%.
As to `CC[N+](C)(C)c1cccc(O)c1`, the inhibition is -0.12%.
Consider `COc1cccc2c(=O)c(C/C=C(/C)Cl)c(C)[nH]c12`, for which the inhibition is -8.34%.
Consider `O=C(N/N=C/c1ccc([N+](=O)[O-])o1)c1ccc(O)cc1`, for which the inhibition is -8.31%.
Regarding `CC(=O)N1CCn2c3c(c4cc(C)ccc42)CCCC31` (stereo not given), the inhibition is 61.1% (active).
Same read-out and setting: the result for `Cc1ccc(CN2CCN(CCCc3ccccc3)CC2CCO)cc1` (stereo not given) reads 30.3%; that for `CCC(C(=O)Nc1ccc2c(c1)OCCO2)c1ccccc1` (stereo not given), 3.98%.
As for `CN(C)CCC=C1c2ccccc2CCc2ccccc21`, the inhibition is -8.77%.
The same measure, in the same setting: the result for `CN(C)c1ccc(CNCCC(Cc2ccccc2)c2ccco2)cc1` (stereo not given) reads -16.6%.

System in a further assay: not listed separately
Nature of the assay: yeast V-ATPase proton transport modulators, S. cerevisiae, pHLuorin, HTS validation (AID 504600; in the data active = response above about 15%;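 also: plate controls were DMSO for no effect and reference compound for full effect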). The settings on record: S. cerevisiae pHLuorin cytosolic pH, at 10 µM, hits give high values.
Turning to `COc1cc(C2NCCc3c2[nH]c2ccccc32)ccc1OC(C)C` (stereo not given), the response is 0.8%.
For the compound `O=C(CSCc1ccccc1)NCCCN1CCOCC1`, the response is 3.45%.
On to `O=C(N1CCCCC1)C1(c2ccccc2)CCOCC1`, for which the response is 0.45%.
In the case of `CCCC(=O)O[C@]1(C(=O)COC(C)=O)CC[C@H]2[C@@H]3C[C@H](F)C4=CC(=O)C=C[C@]4(C)[C@@]3(F)[C@@H](O)C[C@@]21C`, the response is -0.33%.
Still for that read-out and setting: the result for `O=c1ccc2c(o1)/C(=C/C=C(Cl)Cl)CCC2` reads -6.24%; that for `COc1cc(Cc2cnc(N)nc2N)cc(OC)c1OC`, 1.16% and -26%; that for `O=C(CC(NC(=O)OCc1ccccc1)C(=O)O)OCc1ccccc1` (stereo not given), -3.27%.
On to `O=c1c(-c2ccccc2)c(O)c2cccc3c2n1CCC3`, for which the response was 0.3%.
The same measure, in the same setting: in the case of `O=C(O)C1CCN(C(=O)COc2ccc3c4c(c(=O)oc3c2)CCC4)CC1` it was 1.29%; in that of `CCOC(=O)c1cccc(P(C)(C)=O)c1`, -2.31%; in that of `O=C(O)c1cc2cc(F)ccc2[nH]1`, 1.32%.
Turning to `O=C(O)c1ccccc1C(=O)OCCCCOC(=O)c1ccccc1C(=O)O`, the response was 1.28%.
In the case of `Cn1nc(-c2ccc(Cl)cc2)nc2c(=O)n(C)c(=O)nc1-2`, the response is 59.4% (active).
The same measure, in the same setting: the result for `O=c1[nH]c(=O)n([C@H]2C[C@H](O)[C@@H](CO)O2)cc1C(F)(F)F` reads -1.8%; that for `COc1ccc(-c2cc(C(=O)N3CCOCC3)c3cc(C)ccc3n2)cc1`, -6.37%.
The same measure, in the same setting: the result for `Cc1ccc2c(c1)c1c3n2CCCN(Cc2ccccc2)C3CCC1` (stereo not given) reads -2.93%; that for `CCCCCCCC(=O)OCC(O)CO` (stereo not given), 4.53%; that for `S=C(c1ccc2c(c1)OCO2)N1CCCCC1`, -2.91%.
Regarding `COc1cc2cc(C)nc(Cc3cccc4ccccc34)c2cc1OC`, the response is -0.08%.
Consider `CCn1cc(C(=O)O)c(=O)c2ccc(C)nc21`, for which the response was -3.3%.
The same measure, in the same setting: the result for `c1coc(-c2nnc3n2C2(CCCC2)Cc2ccccc2-3)c1` reads 0.46%; that for `COc1ccc(Cc2noc(CN(C)CCN3CCc4ccccc4C3)n2)cc1OC`, 0.56%.
As to `CC1(C)c2ccccc2N2CC(=O)NC21/C=C/c1ccco1` (stereo not given), the response was -1.22%.
On to `CC12CC(c3ccccc3O1)C(C(=O)N1CCOCC1)C(=O)N2` (stereo not given), for which the response is 0.44%.
As to `O=C1CC(c2ccc(OCCCCCOc3ccc(C4CC(=O)NC4=O)cc3)cc2)C(=O)N1` (stereo not given), the response was 2.37%.
`O=c1[nH]c(=O)n(C2CCCO2)cc1F` (stereo not given): the response was 6.89%.
Still for that read-out and setting: the result for `NC(N)=NC(=O)Cc1c(Cl)cccc1Cl` reads -2.92%.
With `CCOC(=O)Cn1c(C)cc(=O)c2ccccc21`, the response is -4.51%.
Take `Cc1ccc(C(=O)Nc2ccccc2C(=O)NC(C(=O)O)C(C)C)cc1` (stereo not given): the response was 0.12%.
Still for that read-out and setting: in the case of `Cc1cc(O)c2/c(=N\N)c(-c3csc(C)n3)coc2c1` it was -3.38%.
`O=C(CN1C(=O)/C(=C/c2cccc(Br)c2)SC1=S)Nc1cccnc1`: the response is 4.59%.
`COc1ccc2[nH]c(CN3CCN(CC(C)C)C(CCO)C3)c(C)c2c1` (stereo not given): the response was 2.28%.
For the compound `CC[N+](C)(C)c1cccc(O)c1`, the response is -0.97%.
Turning to `COc1cccc2c(=O)c(C/C=C(/C)Cl)c(C)[nH]c12`, the response is 3.49%.
`O=C(N/N=C/c1ccc([N+](=O)[O-])o1)c1ccc(O)cc1`: the response was 4%.
On the same count and under the same terms, in the case of `CC(=O)N1CCn2c3c(c4cc(C)ccc42)CCCC31` (stereo not given) it was 4.65%.
For `Cc1ccc(CN2CCN(CCCc3ccccc3)CC2CCO)cc1` (stereo not given), the response is -5.49%.
In the case of `CCC(C(=O)Nc1ccc2c(c1)OCCO2)c1ccccc1` (stereo not given), the response was -0.08%.
As for `CN(C)CCC=C1c2ccccc2CCc2ccccc21`, the response is 6.98%.
With `CN(C)c1ccc(CNCCC(Cc2ccccc2)c2ccco2)cc1` (stereo not given), the response is 2.43%.
